Assay results taken from PubChem BioAssay.
Values joined by “and” are separate entries in the source; they are usually repeats but may differ in a detail not shown here. Equal values may be shown once. Active and inactive are the calls of the source.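 How the source made its calls, unless noted: active means normalized viability below 100% at a tested concentration; inactive means the rest.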

Columns and labels:
[1] = sensitizers of A549 cells to miR-34 induction, primary screen, imaging, A549 dox-inducible miR-34, nuclei and caspase counts (AID 1347080;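 active means compounds whose cell count with miR-34 switched on is under 0.7 times the count with it off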); details: A549 miR-34 inducible, Hoechst nuclei count, 48 h
[2] = survival rescue of mitochondrial mutant cells in low glucose, primary screen, MELAS cybrids, Rieske KO mouse fibroblasts, CellTiter-Glo (AID 1508586;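 active means mean z-score across replicates of 1.96 or higher in either the MELAS or the Rieske mutant cell line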;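 further: z relative to plate mean and SD of compound and empty wells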)
[3] = ovarian cancer cell viability with rucaparib, profiling panel, oncology-focused library, rucaparib conditional (AID 1508598); details: patient-derived ovarian cancer cells, CellTiter-Glo viability, 144 h, stronger effect = lower value
[4] = LFS_MB_P medulloblastoma growth inhibition, cell-based, chromothripsis tumors, cisplatin or BGB combos (AID 1671449; in the data active means inhibition above about 80%;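 further: cells exposed for 96 hours; 0% = vehicle DMSO and 100% = killing by high DMSO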); details: LFS_MB_P medulloblastoma cells
[5] = HDN33 neuroblastoma growth inhibition, cell-based, chromothripsis tumors, cisplatin or BGB combos (AID 1671450; in the data active means inhibition above about 80%;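 further: cells exposed to compound for four days; 0% = vehicle DMSO and 100% = cell killing by high DMSO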); details: HDN33 neuroblastoma cells, stronger effect = higher value
[6] = ICB984 medulloblastoma cell growth inhibition, synergistic combos for chromothripsis tumors, cisplatin or BGB combos (AID 1671451; call rule not given here;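 further: cells exposed for 96 hours before readout; 0% = vehicle DMSO and 100% = killing by high DMSO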); details: ICB984 medulloblastoma cells, drug combinations, stronger effect = higher value
[7] = LFS_MB_1R medulloblastoma cell growth inhibition, synergistic combos for chromothripsis tumors, cisplatin or BGB combos (AID 1671452; in the data active means inhibition above about 80%;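 further: cells exposed for 96 hours before readout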); details: LFS_MB_1R medulloblastoma cells, stronger effect = higher value
[8] = HTB85 osteosarcoma cell growth inhibition, synergistic combos for chromothripsis tumors, BGB or cisplatin IC20 combos (AID 1671453; in the data active means inhibition above about 80%;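 further: cells exposed for 96 hours before readout; 0% = vehicle DMSO and 100% = high DMSO killing control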); details: HTB85 osteosarcoma cells, drug combinations, stronger effect = higher value
[9] = CRL2098 osteosarcoma cell growth inhibition, synergistic combos for chromothripsis tumors, BGB or cisplatin IC20 combos (AID 1671454; in the data active means inhibition above about 80%;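 further: cells exposed for 96 h before readout; 0% = vehicle DMSO and 100% = killing by high DMSO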); details: CRL2098 osteosarcoma cells, drug combinations, stronger effect = higher value
[10] = HD-MB03 medulloblastoma cell growth inhibition, synergistic combos for chromothripsis tumors, BGB or cisplatin IC20 combos (AID 1671455; in the data active means inhibition above about 83%;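 further: 0% = vehicle DMSO and 100% = high DMSO as cytotoxic control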); details: HD-MB03 medulloblastoma cells, stronger effect = higher value
[11] = UWB1.289 ovarian carcinoma cell growth inhibition, synergistic combos for chromothripsis tumors, BGB or cisplatin combos (AID 1671456; in the data active means inhibition above about 80%;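 further: cells exposed to compound for four days; 0% = vehicle DMSO and 100% = killing by high DMSO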); details: UWB1.289 ovarian carcinoma cells, stronger effect = higher value
[12] = LFS_MB_2R medulloblastoma cell growth inhibition, synergistic combos for chromothripsis tumors, cisplatin combos (AID 1671457; in the data active means inhibition above about 80%;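 further: cells exposed to compound for four days before readout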); details: LFS_MB_2R medulloblastoma cells, stronger effect = higher value
[13] = MDA-MB-436 breast carcinoma cell growth inhibition, synergistic combos for chromothripsis tumors, BGB or cisplatin combos (AID 1671458; call rule not given here;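 further: cells exposed for 96 hours; 0% = vehicle DMSO and 100% = killing by high DMSO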); details: MDA-MB-436 breast carcinoma growth inhibition, drug combinations, stronger effect = higher value
[14] = UWB1.289_BRCA1 ovarian cancer growth, cell-based, BGB or cisplatin combinations (AID 1671459; in the data active means inhibition above about 80%); details: UWB1.289 BRCA1 ovarian carcinoma, drug combinations, stronger effect = higher value
[15] = growth inhibition of BT084 medulloblastoma cells, cell-based, ICGC_MB145, cisplatin and BGB IC40 combos (AID 1671461; in the data active means inhibition above about 80%;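 further: cells exposed to drugs for 96 hours; 0% = vehicle DMSO and 100% = high DMSO full killing control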); details: drug combinations, stronger effect = higher value
[16] = growth inhibition of RCMB18 medulloblastoma cells, cell-based, cisplatin and BGB IC40 combos (AID 1671462; in the data active means inhibition above about 80%;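 further: cells exposed to compound for four days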); details: stronger effect = higher value
[17] = growth inhibition of CRL1545 osteosarcoma cells, cell-based, cisplatin and BGB IC20 combos (AID 1671464; in the data active means inhibition above about 80%;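 further: cells exposed to compound for 96 hours before readout; 0% = vehicle DMSO and 100% = high DMSO killing control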); details: stronger effect = higher value
[18] = measured here: combination with BGB IC40, at 0.05 µM
[19] = measured here: with BGB IC20 combination, at 0.5 µM
[20] = measured here: with cisplatin IC20 combination, at 0.5 µM
[21] = measured here: combination with cisplatin, at 0.5 µM
[22] = measured here: combination with cisplatin, at 5 µM

C[C@@]1(c2nc3c(C(N)=O)cccc3[nH]2)CCCN1
fold change ([1]; stronger effect = lower value, cell number ratio, induced over uninduced): 0.941 (inactive)
fold change ([1]; measured here: relative caspase fold change +Dox/-Dox): 1.01
cell count ([1]; measured here: total cells with miR-34 induction, stronger effect = lower value): 6840
cell count ([1]; measured here: total cells without miR-34 induction): 7270
z-score ([2]; MELAS cybrid survival, CellTiter-Glo 48 h, stronger effect = higher value): -0.268 (inactive)
z-score ([2]; Rieske KO mouse fibroblast survival, CellTiter-Glo 72 h): 0.497
viability ([3]; at 0.000305 µM, OCI-C5x cells, with rucaparib 10 µM, 100% = cells with rucaparib alone): 125% (inactive)
viability ([3]; at 0.000305 µM, OCI-C5x cells, without rucaparib): 110% (inactive)
viability ([3]; at 0.000305 µM, OCI-P5x cells, with rucaparib 20 µM, 100% = cells with rucaparib alone): 108% (inactive)
viability ([3]; at 0.000305 µM, OCI-P5x cells, without rucaparib): 83.4% (active)
viability ([3]; at 0.00122 µM, OCI-C5x cells, with rucaparib 10 µM, 100% = cells with rucaparib alone): 114% (inactive)
viability ([3]; at 0.00122 µM, OCI-C5x cells, without rucaparib): 114% (inactive)
viability ([3]; at 0.00122 µM, OCI-P5x cells, with rucaparib 20 µM, 100% = cells with rucaparib alone): 97.2% (active)
viability ([3]; at 0.00122 µM, OCI-P5x cells, without rucaparib): 101% (inactive)
viability ([3]; at 0.00488 µM, OCI-C5x cells, with rucaparib 10 µM, 100% = cells with rucaparib alone): 122% (inactive)
viability ([3]; at 0.00488 µM, OCI-C5x cells, without rucaparib): 109% (inactive)
viability ([3]; at 0.00488 µM, OCI-P5x cells, with rucaparib 20 µM, 100% = cells with rucaparib alone): 106% (inactive)
viability ([3]; at 0.00488 µM, OCI-P5x cells, without rucaparib): 102% (inactive)
viability ([3]; at 0.0195 µM, OCI-C5x cells, with rucaparib 10 µM, 100% = cells with rucaparib alone): 121% (inactive)
viability ([3]; at 0.0195 µM, OCI-C5x cells, without rucaparib): 106% (inactive)
viability ([3]; at 0.0195 µM, OCI-P5x cells, with rucaparib 20 µM, 100% = cells with rucaparib alone): 98.2% (active)
viability ([3]; at 0.0195 µM, OCI-P5x cells, without rucaparib): 95.2% (active)
viability ([3]; at 0.0781 µM, OCI-C5x cells, with rucaparib 10 µM, 100% = cells with rucaparib alone): 120% (inactive)
viability ([3]; at 0.0781 µM, OCI-C5x cells, without rucaparib): 104% (inactive)
viability ([3]; at 0.0781 µM, OCI-P5x cells, with rucaparib 20 µM, 100% = cells with rucaparib alone): 91.6% (active)
viability ([3]; at 0.0781 µM, OCI-P5x cells, without rucaparib): 102% (inactive)
viability ([3]; at 0.313 µM, OCI-C5x cells, with rucaparib 10 µM, 100% = cells with rucaparib alone): 132% (inactive)
viability ([3]; at 0.313 µM, OCI-C5x cells, without rucaparib): 102% (inactive)
viability ([3]; at 0.313 µM, OCI-P5x cells, with rucaparib 20 µM, 100% = cells with rucaparib alone): 98.3% (active)
viability ([3]; at 0.313 µM, OCI-P5x cells, without rucaparib): 91% (active)
viability ([3]; at 1.25 µM, OCI-C5x cells, with rucaparib 10 µM, 100% = cells with rucaparib alone): 111% (inactive)
viability ([3]; at 1.25 µM, OCI-C5x cells, without rucaparib): 108% (inactive)
viability ([3]; at 1.25 µM, OCI-P5x cells, with rucaparib 20 µM, 100% = cells with rucaparib alone): 90% (active)
viability ([3]; at 1.25 µM, OCI-P5x cells, without rucaparib): 87.4% (active)
viability ([3]; at 5 µM, OCI-C5x cells, with rucaparib 10 µM, 100% = cells with rucaparib alone): 123% (inactive)
viability ([3]; at 5 µM, OCI-C5x cells, without rucaparib): 108% (inactive)
viability ([3]; at 5 µM, OCI-P5x cells, with rucaparib 20 µM, 100% = cells with rucaparib alone): 80.7% (active)
viability ([3]; at 5 µM, OCI-P5x cells, without rucaparib): 91.4% (active)
inhibition ([4]; at 0.5 µM, stronger effect = higher value): -30.4% (inactive) and -7.42% (inactive)
inhibition ([4]; measured here: combination with BGB IC20, at 0.005 µM): 18.7% and -30.5%
inhibition ([4]; measured here: combination with BGB IC40, at 0.005 µM): -17.7% and -33.9%
inhibition [4, 18]: 4.58% and -46.4%
inhibition ([4]; measured here: combination with cisplatin, at 0.5 µM, stronger effect = higher value): -30.4% and -24.5%
inhibition ([4]; measured here: combination with cisplatin, at 5 µM, stronger effect = higher value): -24.1% and -57.4%
inhibition ([5]; BGB combo, at 5 µM): -38.7% and -21.7%
inhibition ([5]; at 0.5 µM): -18.6% (inactive) and -27.5% (inactive)
inhibition ([5]; cisplatin combo, at 5 µM): -25% and 2.08%
inhibition [5, 19]: -20.1% and -23.6%
inhibition [5, 20]: -10.4% and -15.2%
inhibition ([5]; single agent, at 5 µM): -35.1% and -10.6%
inhibition ([6]; BGB IC20 combo, at 0.005 µM): -43.5% and -1.75%
inhibition ([6]; BGB IC40 combo, at 0.005 µM): -45.8% and -18.7%
inhibition ([6]; BGB IC40 combo, at 0.05 µM): -19.5% and -39.6%
inhibition ([6]; at 0.5 µM): -17.4% (inactive) and -39% (inactive)
inhibition ([6]; cisplatin combo, at 0.05 µM): -25.6% and -44.6%
inhibition ([6]; cisplatin combo, at 0.5 µM): -23.4% and -27.8%
inhibition ([6]; cisplatin combo, at 5 µM): -25.3% and -24.6%
inhibition ([6]; measured here: 5 uM single agent, at 5 µM): -15.1% and -18.4%
inhibition ([7]; at 0.5 µM): -10.8% (inactive) and -21.8% (inactive)
inhibition [7, 18]: 5.8% and -13.2%
inhibition [7, 21]: -30.9% and -32.1%
inhibition [7, 22]: -34.7% and -78.6%
inhibition ([8]; at 0.5 µM): -28.2% (inactive) and -8.28% (inactive)
inhibition ([8]; measured here: with BGB IC20, at 0.5 µM): -26.4% and -15.6%
inhibition ([8]; measured here: with BGB IC20, at 5 µM): -37.2% and -23.1%
inhibition ([8]; measured here: with cisplatin IC20, at 0.5 µM): -25.2% and -2.08%
inhibition ([8]; measured here: with cisplatin IC20, at 5 µM): -5% and -37.1%
inhibition ([8]; single agent, at 5 µM): -8.07% and -11.2%
inhibition ([9]; at 0.5 µM): -55.3% (inactive) and -67.8% (inactive)
inhibition ([9]; measured here: combination with BGB at IC20, at 0.5 µM): -51.9% and -45%
inhibition ([9]; measured here: combination with cisplatin at IC20, at 0.5 µM): -90.3% and -100%
inhibition ([10]; at 0.5 µM): -10.9% (inactive) and -9.85% (inactive)
inhibition ([10]; measured here: combo with BGB at IC20, at 0.5 µM): -9.31% and -21.4%
inhibition ([10]; measured here: combo with cisplatin at IC20, at 0.5 µM): -20.2% and -6.83%
inhibition ([11]; at 0.5 µM): -10.2% (inactive) and 3.78% (inactive)
inhibition ([11]; measured here: inhibition with BGB combination, at 0.05 µM): -8.84% and -23.2%
inhibition ([11]; measured here: inhibition with cisplatin combination, at 0.05 µM): -15.9% and -9.39%
inhibition ([12]; at 0.5 µM): -15.2% (inactive) and -24.4% (inactive)
inhibition [12, 21]: -24.8% and -30.4%
inhibition [12, 22]: -13.3% and -26.2%
inhibition ([13]; at 0.5 µM): 4.59% (inactive) and -23.4% (inactive)
inhibition ([13]; measured here: BGB combination, at 0.5 µM): -1.87% and -40.7%
inhibition ([13]; measured here: BGB combination, at 5 µM): 2.42% and -13.4%
inhibition ([13]; measured here: cisplatin combination, at 0.5 µM): -2.04% and -27.9%
inhibition ([13]; measured here: cisplatin combination, at 5 µM): -0.972% and -36.3%
inhibition ([14]; BGB combination, concentration series, at 5 µM): -24.7% and -7.53%
inhibition ([14]; at 0.5 µM): -10.7% (inactive) and -7.52% (inactive)
inhibition ([14]; cisplatin combination, concentration series, at 5 µM): -27.7% and -31.9%
inhibition ([15]; at 0.5 µM): -3.53% (inactive) and 6.53% (inactive)
inhibition ([15]; cisplatin combination, at 0.5 µM): -17.4% and -25.6%
inhibition ([15]; cisplatin combination, at 5 µM): -105% and -12.9%
inhibition ([15]; measured here: BGB IC40 combination 0.05 uM, at 0.05 µM): -13.2% and 18.5%
inhibition ([15]; single agent, at 5 µM): 2.42% and -15%
inhibition ([16]; at 0.5 µM): -29.1% (inactive) and -18.3% (inactive)
inhibition ([16]; cisplatin combo, at 5 µM): -12.7% and -24.7%
inhibition ([16]; measured here: BGB IC40 combination, at 0.05 µM): 9.85% and -28.2%
inhibition [16, 21]: -32.2% and 3.58%
inhibition ([16]; single agent, at 5 µM): -6.99% and -21%
inhibition ([17]; at 0.5 µM): -24.4% (inactive) and -51.1% (inactive)
inhibition [17, 19]: -33.5% and -35.5%
inhibition [17, 20]: -21.8% and -61.5%
inhibition ([17]; single agent, at 0.05 µM): -21.6% and -35.7%
inhibition ([17]; single agent, at 5 µM): 11.5% and 14.2%
